Assay results from the supplement of paper PMC11417369.
In all, about 25,000 sequences were measured (“ln(normalized median fluorescence intensity)”: median about 7.1, highest 2% from about 10 on). What follows is part of a selection rich in the highest values, with near analogues and random picks from the rest.

Tested on: PfSIP2 AP2 domain 1 (GST-tagged)
Experiment: gcPBM binding intensity (ln(normalized median fluorescence intensity)); higher = stronger DNA binding
How it was run: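 Plasmodium falciparum DNA-binding domains carrying a GST tag were expressed in E. coli and applied for 1 h, at about 25 μg on average, to an Agilent 4 × 180k array. The array held primer-extended double-stranded 36-bp intergenic genomic probes together with negative controls, and binding took place in 1× PBS with 1% milk, 0.2 mg/ml BSA, 0.5% salmon testes DNA and 0.03% Triton X-100. An Alexa488 anti-GST antibody detected bound protein, and the array was scanned at 488 nm. Binding intensity is taken as the highest Masliner-normalised natural-log median intensity across replicate spots of either probe orientation.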

| Sequence | gcPBM binding intensity (ln) |
| --- | --- |
| TTTTTTTTTTTTTTGTGTACATATAATGCACATTAT [XGTACX_site6505] | 8.07 |
| ATAATGAAAACAAGCACACATACATAAAATAAAATA [CACACA_site3257] | 7.04 |
| ATATATAAATAAATAGTGCATTTTAATATTTAACGT | 9.27 |
| GTGTTGGGAAAAGGCATGCACTTTTTTTTTTTTTTT | 9.34 |
| TAAGAAATAAATAGTACACACATAGACACCCACCCA [CACACA_site8429] | 7.39 |
| ATATATTATGGGTGTGCACACAATATTTATATGTTC [CACACA_site2270] | 8.64 |
| TATATATTATAAAATTGTACATATATTAAATTTTTT [XGTACX_site5852] | 6.93 |
| AAATAAAAAGGGTGCACACAAAAATATATATATATA [CACACA_site1728] | 12.4 |
| TTTGGAATATTAATTGTGCACTTAAAAAGTTAATTA | 10 |
| TATAACTTTTATAGGTGTACCCAATATTATATATAG [XGTACX_site7673] | 6.97 |
| ATTTTTTTGGTAATTTGTACATAATATATACATAAT [XGTACX_site3742] | 7.21 |
| TATATATATATATATGTGCACTGAAAGAATTATACA [GTGCAC_site9586] | 10.3 |
| AAATATATTTTACATTGTACATGAATAAACTATAAA [XGTACX_site2080] | 7.05 |
| AATTTGAAATATGTGGTGCAGTTATATAATATGTTT [GTGCAC_site9885] | 10.3 |
| ATTTTCTTTTCCATAGTGCAATATAATTATCCATCA [GTGCAC_site9547] | 8.36 |
| ATATATATATATAGTGCACACATATAAAATATATAT [CACACA_site8884] | 10.1 |
| ATATAAATGATATGTACACACATTTATATATATAAA [CACACA_site3475] | 7.04 |
| AAAAAAAAAAAAAAAGCACACACCAATGAGCAGCTT [CACACA_site1845] | 7.62 |
| AAAAAAAATATGAAAACACACATATATAAATAAATA [CACACA_site113] | 6.89 |
| TGTATGTATAATTGAGTGCACAGAAAAAAAAAAGAA | 10.5 |
| TTTATAAAGGGAAAGGTGCAAAAGGTGAAAGTTTTA | 10.8 |

| Sequence | gcPBM binding intensity (ln) |
| --- | --- |
| ATGGTATAAAAAAATACACACTTATATATATTCTTA [CACACA_site4427] | 6.86 |
| TCATAAACATTATGCACACAAAAATAAAAAAAAATA [CACACA_site1115] | 7.52 |
| ATATATATATATAAAGTGCAAAAATGAAAGTAAGAC [GTGCAC_site9850] | 9.25 |
| TTGTTCTTTTTTTTTTTATTTTTTAATTTGAAAAGA [CACACA_negctrl_site209] | 7.03 |
| GCAGCAGCATTTTCAGTGCATTATTATATTGTTCAT [GTGCAC_site9926] | 7.98 |
| CATACACAAGAAAATTCACACACACCCATATATATA [CACACA_site9288] | 7.73 |
| AAAAAAAAAAATTAAAGTACAAAAATATTAAAAATA [XGTACX_site6517] | 6.8 |
| CTTTTAGAATAATCAGTGCAAAAAAAAAAAAAAAAA | 8.42 |
| TCGAATATCTTATAGGTGCATCATAAATACATATGT | 10.8 |
| TTTTTTTTGATTTGTTTGCACTTATTTCCACAATAA | 8.23 |
| TTTTATTTAGGAGGTGCATGTAATACGGAACATAAT [TGCATGCA_site827] | 11.2 |
| ATTTTTTTCTTAGGAGTGCACTTATATTTATTTTAT | 11.2 |
| TGTAGAAATGGGTGCACACACATATATAATATATAT [CACACA_site2507] | 12.3 |
| AACCAAACAAATAAACGTACAAACATTACATATATT [XGTACX_site2265] | 7.05 |
| AAAATTTATAGTATGGTGCATAAAAATATATATATA | 10.3 |
| ATTATATATAATATAGTGCATGTAAAAAATAAAACA | 10 |
| TTTTTATGGACTATGGTGCATTATATATAAATGAAA [GTGCAC_site9557] | 10.6 |
| TATTTTATATGATAGGTGCATTTTTTTTTTTTTTTT [GTGCAC_site9757] | 10.8 |
| TTAATATTGTATCCAAGTACACAAATTATTATATTT [XGTACX_site8067] | 7.11 |
| CACCCATAAATATACACACGCACAACACAAAATAAA [CACACA_site2903] | 7.52 |
| AATATTTTTCAATTTCATGTGCATTCATTGAAGTTA [CACACA_negctrl_site1232] | 7.34 |

| Sequence | gcPBM binding intensity (ln) |
| --- | --- |
| GTTACTGCATACATAACACACATATTCAAAACCCAT [CACACA_site5856] | 7.13 |
| TACGTTGTATATTTTTGTACATATTGAATTACAAAA [XGTACX_site5906] | 6.95 |
| ATATTTTATATATTTGTGCACAATATTATAATATAT | 8.63 |
| AAAAATATAATATAATGTACACAAAAAAAAAAAAAT [XGTACX_site4914] | 7.13 |
| ATTTATATTAAAAGTGTGCACTTTTTTTTTTTTTTT | 10.1 |
| AAGAAAATATATTCACATGAAGAATTAAAATAAAAC [TGCATGCA_negctrl_site119] | 7.14 |
| TTATAAAAGACAAAAGTGCATATATACATATGTATA | 8.27 |
| ATATAAATTGGCAATAGTACATAAAGGCATAGAAAG [XGTACX_site2674] | 7.31 |
| AAATATTACATTTGTTAAATAATATGTTATACATAA [XGTACX_negctrl_site484] | 6.96 |
| TCTTTCAATATTAATGCATGTTAATAATAAATTTTA [TGCATGCA_site448] | 6.89 |
| TTCTTTGCTTTTCAAACACACAAAAGTTATTATATT [CACACA_site521] | 7.22 |
| AAACTCAACTTATATACACACAATCTTTTTTTTTTA [CACACA_site29] | 6.8 |
| TATATATATATATATGTGCACATTTTATTAAAATGT | 9.6 |
| ATAATTAAGTTATGTGTGCACTGTTAAAAATAAATG | 10.4 |
| AGTTTTATATAAGCTTGTACTTAATATTATTAAGTA [XGTACX_site5919] | 6.99 |
| TCCTATGATGATGATAGTACATATGAGTTCAAAAAA [XGTACX_site273] | 6.81 |
| AGTAATAGTTTGTGCACACTCAAGTATATCATATAT [CACACA_site4034] | 9.56 |
| ACATAAAATTGTTAAAAAATTGTATAAATAATACAT [XGTACX_negctrl_site557] | 6.81 |
| ATTAAATGCACATATACACACACCCAATTTTAAGTT [CACACA_site3049] | 7.4 |
